Data on 39 compounds can be found in the supplement of paper PMC3484114.

± gives the standard deviation.

The assay has as its system OVCAR-3-derived ovarian cancer stem-like cells (spheroids). The assay can be described thus: cell growth relative to untreated control; higher = more growth (less inhibition). To be noted: 2.29 µM; 96 h. Summed up: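 Stem-like cells derived from OVCAR-3 spheroids were dissociated with trypsin and seeded at 50,000 cells/mL in stem cell medium in ultra-low attachment 96-well plates, then preincubated for 24 h. Each compound was added at 2.29 uM to 4 replicate wells and left for 96 h at 37°C, 5% CO2. Viability came from TOX8 resazurin fluorescence (ex 560/em 590 nm) read after 4 h. Percent growth was expressed relative to untreated wells, after blank subtraction and removal of outliers by the Grubbs test.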
The compound `C=C1C(=O)OC2/C=C(/CO)[C@@H](OC(C)=O)C[C@H](O)/C(C)=C\[C@@H](OC(=O)[C@@H](C)CC)[C@@H]12` (some centres undefined) had a cell growth of 100 ± 50%.
The value for `O=C1NC(c2cccc3ccccc23)Nc2ccccc21` (centres undefined) was 34.9 ± 6.6%; that for `Nc1nc(SCc2ccccc2Cl)c2[nH]cnc2n1` was 106 ± 13%.
Next, `Nc1ncnc2c1nc(Cl)n2[C@@H]1O[C@@H]2COP(=O)(O)O[C@H]2[C@H]1O`: 115 ± 43%; `Cc1ccc2[nH]c(O)c(N=Nc3ccccc3[N+](=O)[O-])c2c1`: 108 ± 15%; `CCCCCC/C=C\CCCCCCCCCc1cccc(OC)c1O`: 115 ± 69%.
As to `CC(C)C1=C(O)C2=C(C(=O)C1=O)C1(C)CCCC(C)(C)C1CC2O` (centres undefined), the cell growth amounted to 134 ± 36%.
`CN1CCN(CCNc2ccc(CO)c3sc4ccccc4c(=O)c23)CC1`: the cell growth was 49.7 ± 14%.
Next, `CCCC(=O)[O-].[Na+]`: 88.2 ± 19%; `COc1ccc2nc(C)cc(NCCCCCCCCCNc3cc(C)nc4ccc(OC)cc34)c2c1`: 75.9 ± 37%.
Regarding `O=[N+]([O-])c1cccc2c(N=Nc3ccc4ccccc4c3O)c(O)cc(S(=O)(=O)O)c12`, the cell growth is 74.2 ± 40%.
Next, `C/C(=N\NC(=S)N1CCC1)c1ccccn1`: 20.6 ± 4%; `CCCCC(/C=N/N=C(N)N)CC.Cc1cc(O)c(C(C)C)cc1S(=O)(=O)O`: 91.8 ± 17%; `CC(C)(C)CC(C)(C)NCC(O)COc1ccc(C(C)(C)c2ccc(OCC(O)CNC(C)(C)CC(C)(C)C)cc2)cc1` (centres undefined): 7.1 ± 2.1%.
The value for `c1coc(CNc2ncnc3[nH]ncc23)c1` was 37.7 ± 8.4%; that for `Cc1nc2c(o1)C(=O)c1ccccc1C2=Nc1ccccc1` was 123 ± 56%.
Next, `Oc1ccc(-c2nc3ccccc3s2)cc1`: 94.8 ± 14%; `Cn1ncc2cc3c(Nc4ccc(Cl)cc4)cccc3nc21`: 8 ± 4.9%.
Regarding `CCOC(=O)C1=C(O)CSC1=Nc1ccc(N=C2SCC(O)=C2C(=O)OCC)cc1`, the cell growth was 108 ± 30%.
Next, `O=C1c2ccccc2C(=O)c2c(NCCNCCO)ccc(O)c21`: 67.2 ± 44%.
In turn, `O=C(c1ccccc1)C(c1ccccc1)C1(O)C(=O)Nc2c(Cl)cc(Cl)cc21` (centres undefined) had a cell growth of 114 ± 29%.
The value for `O=c1ccc2ccc(CBr)cc2o1` was 84.2 ± 21%; that for `CC1(C)NC(=O)N(CCCCCCN2C(=O)NC(C)(C)C2=O)C1=O` was 85.8 ± 22%; that for `Cc1cc(O)c(C(C)C)cc1C1(c2cc(C(C)C)c(O)cc2C)OC(=O)c2ccccc21` was 104 ± 32%.
`Oc1ccc(/C=N/NC(=S)Nc2cccnc2)nc1`: the cell growth came to 145 ± 23%.
The value for `O=C1C=C(NCCc2ccccc2)c2ccccc2C1=O` was 57.3 ± 10%.
Next, `CC1=C\C(O)CC(=O)Cc2nc(co2)C(=O)N2CCC=C2C(=O)OC(C(C)C)C(C)/C=C/C(=O)NC/C=C\1.CCC1NC(=O)C(NC(=O)c2ncccc2O)C(C)OC(=O)C(c2ccccc2)NC(=O)C2CC(=O)CCN2C(=O)C(Cc2ccc(N(C)C)cc2)N(C)C(=O)C2CCCN2C1=O` (centres undefined): 80.8 ± 20%; `Oc1cc(-n2cccn2)c(O)cc1-n1cccn1`: 103 ± 13%; `CC[C@]1(O)C[C@H]2CN(CCc3c([nH]c4ccccc34)[C@@](C(=O)OC)(c3cc4c(cc3OC)N(C=O)[C@H]3[C@@](O)(C(=O)OC)[C@H](OC(C)=O)[C@]5(CC)C=CCN6CC[C@]43[C@@H]65)C2)C1`: 27 ± 6%.
Next, `CO[C@H]1C[C@@H]2CC[C@@H](C)[C@@](O)(O2)C(=O)C(=O)N2CCCC[C@H]2C(=O)O[C@H]([C@H](C)C[C@@H]2CC[C@@H](O)[C@H](OC)C2)CC(=O)[C@H](C)/C=C(\C)[C@@H](O)[C@@H](OC)C(=O)[C@H](C)C[C@H](C)/C=C/C=C/C=C/1C`: 97 ± 21%.
Consider `Nc1nc(N)c(-c2cccc(C(F)(F)F)c2)c(Cc2cccc(C(F)(F)F)c2)n1`, for which the cell growth is 114 ± 34%.
In turn, `O=C1c2ccccc2C(=O)c2sc(Nc3ccc(Cl)cc3)nc21` returned a cell growth of 14.5 ± 3.2%.
The value for `O=C(NC(=O)c1c(Cl)nc2sccn12)Nc1ccc(Cl)cc1` was 136 ± 25%; that for `COC(=O)c1cc(-c2c[nH]cc2C(=O)OCc2ccccc2)cn1S(=O)(=O)c1ccc(C)cc1` was 140 ± 35%.
Next, `COc1ccc(-c2csc(=[N+]3CCCCC3)s2)cc1`: 80 ± 11%.
Take `COc1cc(OC)c2c(C)cc(=O)oc2c1`: the cell growth came out at 108 ± 32%.
The value for `O=C(NC1=C(Cl)C(=O)c2ccccc2C1=O)C(=O)C(C(=O)c1ccc2ccccc2c1)C1OC(=O)c2ccccc21` (centres undefined) was 89.6 ± 20%; that for `CC(=O)c1sc2c(c1OC(=O)c1ccc(Cl)cc1Cl)c(=O)n(-c1ccccc1)c(=S)n2-c1ccccc1` was 94.1 ± 24%.
The value for `O=C1C(Cl)=C(N2CCN(C3=C(Cl)C(=O)c4ccccc4C3=O)CC2)C(=O)c2ccccc21` was 52.1 ± 17%.
